Shown are actives, neighbours in structure and some others; about 12% of the full set was active somewhere.
BAZ2B inh – blocks human BAZ2B. 360,000 compounds, 4.4% hits. AID 504333. AlphaScreen BAZ2B-H3K14Ac peptide displacement. Potency, µM (doses to about 114 µM), for the others: at the top dose activity change, negative = inhibition, usual class: inhibitors. Q9UIF8; further: on the % scale 0 is the no-effect control and ±100 the full control effect; nearly all actives have a fitted effect of over 60% in size
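Complex of BAZ2B and biotin-H3K14Ac (50 nM apiece) forms over 30 min at RT, then faces library compounds up to 110 uM for another 30 min; AlphaScreen beads added, 20 min dark incubation, luminescence read.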
HP1b binding inh – blocks HP1-beta chromodomain binding to methylated histone tails | AlphaScreen HP1-beta / biotin-H3K9me3 peptide binding | P83916 | Potency, µM (series often up to 114 µM), inactives show at the highest dose activity change, negative = inhibition, usual class: inhibitors | 390,000 compounds, 0.56% hits | AID 540317; further: nearly all actives have a fitted effect of over 70% in size
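Compound inhibition of the preformed complex between 50 nM HP1-beta and 50 nM biotinylated H3K9me3 peptide was read by AlphaScreen. Buffer was PBS pH 7.4 with 0.01% Tween-20. Incubations ran 30 min at room temperature, with 10 ug/mL donor/acceptor beads.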
Sfp PPTase inh – blocks B. subtilis Sfp PPTase activity. AID 1490. Q9F4F7. Biochemical Sfp PPTase activity, qHTS. Potency, µM, for inactives: largest response in the series, negative = inhibition, actives largely listed as inhibitors. 310,000 compounds, 3.5% hits;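 further: the enzyme is Sfp with the accession as filed and its product quenches rhodamine fluorescence; 0% = enzyme reaction without inhibitor and -100% = no enzyme wells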
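Reaction rates are the 30-min fluorescence difference (ex 525, em 598 nm) in wells containing 15 nM Sfp, 5 uM rhodamine-CoA and 12.5 uM BHQ-2-YbbR at pH 7.6 with 10 mM MgCl2.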
G9a block – blocks human histone lysine methyltransferase G9a; 350,000 compounds, 8.8% hits; Q96KQ7; G9a H3K9 monomethylation, AlphaScreen, 2 h; Potency, µM (doses to about 102 µM), for the others: at the top dose activity, negative = inhibition, usual class: inhibitors; AID 504332; further: on the % scale 0 is the no-effect control and ±100 the full control effect; nearly all actives have a fitted effect of over 75% in size
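Compounds were preincubated with 20 nM G9a for 15 min, after which biotinylated H3K9 peptide (500 nM) and SAM (20 uM) started a 2 h room-temperature reaction. Monomethylated product was quantified by antibody-based AlphaScreen chemiluminescence.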
JMJD2A Tudor – JMJD2A Tudor domain (human) inhibition. O75164. Potency, µM (titrated, usually from 114 µM), for inactives: at the highest dose activity change, negative = inhibition, hits mostly inhibitors. 390,000 compounds, 4.4% hits. AlphaScreen JMJD2A-Tudor / H3K4me3 peptide binding. AID 504339; further: on the % scale 0 is the no-effect control and ±100 the full control effect; nearly all actives have a fitted effect of over 50% in size
* hit, by the source's call; ? = inconclusive; · = not tested or not shown; ! = not confirmed by another sample; [ ] = another dose, or the depositor's remark. The call rests on the fitted dose curve; in most records, active means well fitted curve in the direction sought with a large enough effect; inconclusive means small, poorly fitted or top-dose-only effect, or another doubt; inactive means no such curve, though single readings can be large; an effect the other way counts as inactive or inconclusive. Potency means the concentration at half of the fitted maximal effect.

SMILES	BAZ2B inh	HP1b binding inh	Sfp PPTase inh	G9a block	JMJD2A Tudor
Cc1ccc(-c2nnn(CC(=O)N(CCO)C(C(=O)NC3CCCCC3)c3ccncc3)n2)o1 (stereo unspecified)	-11%	?	2%	45µM*	-12%[11.4 µM]
Cc1ccc(CNC(=O)C(=O)Nc2nccs2)cc1	?	9%	6%	18µM*	-27%
Cc1ccc(-n2c(C)nc3ncnc(-c4ccccc4)c32)cc1	2%	-1%	-1%	9%[59 µM]	-6%
Cc1cc(C(=O)CSc2nnc(N)s2)c(C)n1Cc1ccco1	-38%	9%	10%	40µM*	-6%
CCCCCN=c1ccn(Cc2ccccc2)c2ccccc12	·	·	-4%	·	·
Cc1ccc(C(=O)Cn2cncn2)cc1	-24%	4%	21%	50µM*	-29%
CN1CCN(C(=O)/C(=C/c2cn(S(=O)(=O)N(C)C)c3ccccc23)NC(=O)c2ccccc2F)CC1	-13%	15%[57 µM]	-3%	-1%	-19%
CCCN(CC(=O)Nc1ccccc1C)C(=O)c1ccc(N2CCCCC2)c([N+](=O)[O-])c1	?	-14%	·	50µM*	?
O=C(CSc1ccc(-c2ccco2)nn1)c1ccc(F)cc1	-34%	?	32µM*	40µM*	45µM*
CC(=O)Oc1ccc2c(c1)O/C(=C\c1ccncc1)C2=O	3%	52%	3%	·	-14%
O=C(Nc1ccon1)Nc1ccccc1C(F)(F)F	-1%	33%	19%	-2%	-4%
COc1ccc(NC(=O)c2sc3nc(N4CCOCC4)c4c(c3c2N)CC(C)(C)OC4)cc1	-1%	59%	2%	·	-5%
COCCN1C(=O)/C(=C2/C(=O)N(CC(=O)Nc3ccccc3Cl)c3ccccc32)SC1=S	-11%	-7%	-27%	-1%	-18%
CC(=O)c1ccc(N2CCN(CC(O)COC(c3ccccc3)c3ccccc3)CC2)cc1 (stereo unspecified)	18µM*	22µM*	?	20µM*	10µM*
O=C(CCC(=O)c1ccc(Cl)s1)Nc1ncccc1O	56µM*	3%	·	?	56µM*
O=C(NCc1n[nH]c(=S)n1-c1ccccc1Cl)c1ccc(S(=O)(=O)N2CCCCC2)cc1	4%	38%	-3%	10µM*	-32%
COc1ccccc1CCn1c(=O)c(C)nc2cncnc21	·	·	12%	-23%[12.7 µM]	·
COc1ccccc1OCC(=O)N(Cc1ccc(N(C)C)cc1)CC1CCCO1 (stereo unspecified)	?	9%	·	?	?
CC1=C(C(=O)Nc2cccc(Cl)c2)C2(CCCCCC2)OC1=O	-17%	19%	·	-2%[59 µM]	-34%
Cc1c(C)n2c(SCC(=O)Nc3cccc4ccccc34)nnc2[nH]c1=O	-6%	-3%	·	-30%	-17%
CN(C)S(=O)(=O)c1ccc(NC(=S)NC(=O)c2cccs2)cc1	-17%	15%	32µM*	-1%	-25%
COc1cc(OC)cc(C(=O)NC2CC3CCC(C2)N3C)c1 (stereo unspecified)	2%	18%	·	27%[12.7 µM]	-6%
Cc1nn(C(=O)c2ccccc2)c(C)c1S(=O)(=O)N1CCCCCC1	18%	37%[57 µM]	·	3%[59 µM]	10%
COc1ccc(-c2cc(C(=O)OC(C)C(=O)Nc3c(C)n(C)n(-c4ccccc4)c3=O)c3ccccc3n2)cc1 (stereo unspecified)	-2%	-5%	13%	22%[59 µM]	-8%
CC(C)Nc1oc(-c2cccc3ccccc23)nc1C#N	-34%	-8%	-7%	45µM*	27%
SMILES	BAZ2B inh	HP1b binding inh	Sfp PPTase inh	G9a block	JMJD2A Tudor
Cc1ccc(S(=O)(=O)NNC(=O)c2csnn2)cc1	-5%	19%	10%	?	18µM*
COc1cc(C2C(C(C)=O)=C(O)C(=O)N2CCN(C)C)ccc1O (stereo unspecified)	1%	23%	3%	16%[59 µM]	-3%
COc1cc(/C=N/NC(=O)C23CC4CC(CC(C4)C2)C3)cc(Br)c1O	-38%	-15%	-14%	?	-20%
OCc1cc([C@@H](O)CNCCCCCCOCCCCc2ccccc2)ccc1O	·	·	-7%	·	·
CCCCC(=O)Nc1ccc(C(N)=O)cc1	6%	3%	0%	10%	-13%
COc1ccccc1CN1CCN(C(=O)c2ccco2)CC1	?	50µM*	-22%	22µM*	1µM*
O=[N+]([O-])c1cc(Br)c(O)c(/C=N/Nc2nnnn2-c2cccc3ccccc23)c1	79µM*	-13%	3%	7%[12.7 µM]	56µM*
CCOC(=O)c1c(-c2cccc3ccccc23)csc1NC(=O)C1C2CCC(O2)C1C(=O)O (stereo unspecified)	-22%	26%	2%	1%[59 µM]	-7%
CCOC(=O)CN1NC2(CCCCCCC2)NC1=S	-21%	41%	40µM*	2.2µM*	28µM*
CC(=O)Nc1ccc(S(=O)(=O)NCCC(=O)OCC(=O)NCc2ccccc2)cc1	·	16%[57 µM]	·	·	6%
CCn1c(N)c(C(=O)Nc2ccccc2C(=O)OC)sc1=S	?	?	35µM*	?	-16%[11.4 µM]
Cc1cc(Cl)ccc1C(=O)C1CCCN(C(=O)c2snnc2C)C1 (stereo unspecified)	28%	64%	-8%	-7%	-5%
O=C(CNCC1CCCO1)N1CCN(S(=O)(=O)c2ccc3ccccc3c2)CC1 (stereo unspecified)	56µM*	-35%	-11%	?	7.9µM*
COc1ccc(OC)c(CNC(=O)c2cc3c(=O)oc4ccc(C)cc4c3s2)c1	-11%	28%	·	-1%[59 µM]	-9%
S=c1[nH]nc(-c2cc(-c3ccccc3)n[nH]2)n1/N=C/c1ccc(Cl)c(Cl)c1	45µM*	129%	-24%	?	50µM*
C/C(=N\OCc1nc2ccccc2c(=O)n1/N=C/c1cc(C)cc([N+](=O)[O-])c1O)c1ccccc1	7.9µM*	33%	-23%	·	-4%
Cc1cc(C)c(OCC(=O)Nc2ccc(N3CCOCC3)cc2)c(Br)c1	-6%	·	13%	4%	·
O=C(NCCc1ccco1)C(=O)NCC1CCCN1S(=O)(=O)c1ccccc1 (stereo unspecified)	-1%	?	·	-4%[0.501 µM]	-19%
O=C(Nc1ccc(C2=NCCN2)cc1)c1ccc(C(=O)Nc2ccc(C3=NCCN3)cc2)c([N+](=O)[O-])c1	?	?	-20%	40µM*	?
O=C(NCCNC1CCC(c2ccccc2)CC1)c1cccs1 (stereo unspecified)	50µM*	?	5%	28µM*	2.2µM*
N#CCOc1ccc2oc(-c3ccco3)cc(=O)c2c1	1%	·	13%	-42%	·
CCc1c(C)sc2nc3c(C(=O)N4CCOCC4)cc(C(=O)c4ccccc4O)cn3c(=O)c12	?	14%	4%	-43%	?
CCc1ccc(-c2nc(SCC(=O)N3CCOCC3)n[nH]2)cc1	8%	31%	-3%	-39%	2%
